From PubChem
Shown are actives, neighbours in structure and some others; about 7.5% of the full set was active somewhere.
SMN2 splice up = qHTS Assay for Enhancers of SMN2 Splice Variant Expression; HEK293 SMN2-luciferase splicing reporter, luminescence, 30-36 h; Potency, µM (series often up to 46.1 µM), inactives show at the highest dose activity change, positive = activation, hits mostly activators; actives 2.8% (n = 210,000); also: % of control where 0% means no effect; nearly all actives have a fitted effect of over 55% in size
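qHTS luciferase splicing reporter: luminescence rises when SMN2 exon 7 is included in transfected HEK293 cells. Compound exposure lasted 30-36 h at 37C, with 4.5 mM final sodium butyrate as control, followed by a ONE-Glo read.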
Rab9 prom act = qHTS Assay for Rab9 Promoter Activators; AID 485297, 2010; actives 2.8% (n = 320,000); Potency, µM (highest dose often 9.22 µM), for inactives: at the top dose activation, negative = inhibition, usual class: activators; Huh7 Rab9 promoter-luciferase reporter, luminescence, 24 h; also: % of control where 0% means no effect; nearly all actives have a fitted effect of over 60% in size
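Quantitative HTS format; Huh7 Rab9-luciferase reporter cells (1500/well) receive compound 2 h post-plating, incubate 24 h at 37 °C, then get luciferase reagent for 10 min before luminescence reading.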
ELG1 genotox = qHTS screen for small molecules that induce genotoxicity in human embryonic kidney (HEK293T) cells expressing luciferase-tagged ELG1. actives 1.3% (n = 330,000). HEK293T ELG1-luciferase reporter, luminescence, 16 h. Potency, µM (series often up to 46 µM), for inactives: at the top dose activity change, positive = activation, usual class: activators; also: % of control where 0% means no effect; nearly all actives have a fitted effect of over 60% in size
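Luminescence read-out: rising ELG1-luciferase signal, reflecting elevated ELG1 protein under genetic stress, flags genotoxic compounds. Cells were treated for 16 hr at 37 °C before ONE-Glo detection.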
FLuc modulator = qHTS profiling assay for firefly luciferase inhibitor/activator using purifed enzyme and Km concentrations of substrates (counterscreen for miR-21 project). Luciferin 4-monooxygenase (Photinus pyralis), P08659. purified FLuc, Km substrates, luminescence inhibition. Potency, µM (doses to about 57.5 µM), for the others: top-dose activity change, negative = inhibition, hits mostly inhibitors. actives 6.9% (n = 360,000). AID 588342, 2011;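 also: plate controls were vehicle for no effect and reference inhibitor for full effect; nearly all actives have a fitted effect of over 55% in size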
Target sequence (P08659 whole entry, looked up): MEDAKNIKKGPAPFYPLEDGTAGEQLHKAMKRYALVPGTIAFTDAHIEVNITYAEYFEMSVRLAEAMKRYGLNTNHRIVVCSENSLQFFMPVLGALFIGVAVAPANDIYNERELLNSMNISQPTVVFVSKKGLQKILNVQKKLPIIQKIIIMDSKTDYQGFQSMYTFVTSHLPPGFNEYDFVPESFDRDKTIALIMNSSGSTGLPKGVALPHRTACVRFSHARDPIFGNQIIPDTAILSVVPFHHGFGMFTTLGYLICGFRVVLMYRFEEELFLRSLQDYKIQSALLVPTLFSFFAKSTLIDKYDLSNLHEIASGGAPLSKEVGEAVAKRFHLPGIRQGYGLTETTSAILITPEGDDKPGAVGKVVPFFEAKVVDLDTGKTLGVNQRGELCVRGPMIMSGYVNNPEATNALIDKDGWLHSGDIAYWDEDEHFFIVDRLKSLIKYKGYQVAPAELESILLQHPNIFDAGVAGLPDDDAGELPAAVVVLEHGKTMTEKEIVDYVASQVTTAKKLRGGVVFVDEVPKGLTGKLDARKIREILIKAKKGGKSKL
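Purified P. pyralis luciferase (10nM final) with 10uM D-luciferin and 10uM ATP (Km levels) in 50mM Tris acetate pH 7.5, 10mM Mg acetate, 0.01% Tween-20, 0.05% BSA; qHTS 6-point titration, ~60 µM downward; luminescence read.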
NPC1 promoter act = qHTS Assay for NPC1 Promoter Activators. Potency, µM (series often up to 9.22 µM), for the others: top-dose activation, most hits filed as activators. Huh7 NPC1 promoter luciferase reporter, 24 h. actives 2.4% (n = 320,000); also: % of control where 0% means no effect; nearly all actives have a fitted effect of over 60% in size
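In 1536-well qHTS, Huh7 cells harboring an NPC1 promoter–luciferase construct received compound for 24 h; activation was quantified by luminescence following luciferase reagent addition.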
* marks the source's active call; other numbers are inactive results; [ ] = dose if it differs, or a comment. Calls follow the shape of the dose curve; as a rule, active = well fitted curve in the direction sought with a large enough effect; inconclusive = small, poorly fitted or top-dose-only effect, or another doubt; inactive = no such curve, though single readings can be large; an effect the other way counts as inactive or inconclusive. Potency is read from the fitted curve at half-maximal effect.

CCn1c(CSCc2ccc(C)cc2)nnc1SCC(=O)N1CCN(c2ccccc2)CC1 was read as SMN2 splice up -53%, Rab9 prom act -2%, ELG1 genotox -20%, FLuc modulator 2% and NPC1 promoter act -1%.
Screening CSc1ncccc1C(=O)Nc1nc2ccc(Oc3ccccc3)cc2s1 returned SMN2 splice up 11%, Rab9 prom act 0%, ELG1 genotox 0%, FLuc modulator 24µM* and NPC1 promoter act -1%.
For O=C1OCCN/C1=C\C(=O)c1ccccc1 the results were Rab9 prom act 3%, ELG1 genotox -6%, FLuc modulator 0% and NPC1 promoter act -18%.
For Cc1cc(C)n2nc(SCc3nnc(SCc4ccccc4Cl)s3)nc2n1 the results were SMN2 splice up -56%, Rab9 prom act -4%, ELG1 genotox -1%, FLuc modulator 17µM* and NPC1 promoter act -3%.
Screening O=C(Nc1ccc(C(=O)N2CCCC2)cc1)c1ccc2c(c1)OCO2 returned SMN2 splice up 16%, Rab9 prom act inconclusive, ELG1 genotox inconclusive, FLuc modulator 15µM* and NPC1 promoter act inconclusive.
Screening O=C1C(=Cc2cccn2-c2ccc(O)cc2)C(=O)c2ccccc21 returned SMN2 splice up 5%, Rab9 prom act 0%, ELG1 genotox 1%, FLuc modulator 3.4µM* and NPC1 promoter act -1%.
Screening Cc1ccc(OCCn2nc3ccccc3n2)c(C)c1 returned SMN2 splice up 3%, Rab9 prom act 18%, ELG1 genotox 18µM*, FLuc modulator inconclusive and NPC1 promoter act 12%.
Screening COc1ccc(-c2nc3c(-c4ccc(Cl)cc4)cnn3cc2C)cc1F returned Rab9 prom act -3%, ELG1 genotox 1%, FLuc modulator 0% and NPC1 promoter act -8%.
CCS(=O)(=O)N1Cc2ccccc2CC1C(=O)Nc1nc(C)cs1 (stereo not given) was read as SMN2 splice up 1%, Rab9 prom act inconclusive, ELG1 genotox inconclusive, FLuc modulator 19µM* and NPC1 promoter act 26%.
O=C(NCCc1ccc(Cl)cc1)c1ccc2c(c1)OCCO2 was read as Rab9 prom act 0.32µM*, ELG1 genotox 2.3µM*, FLuc modulator 1.2µM* and NPC1 promoter act 0.4µM*.
Screening CC(C)c1c(C(=O)N/N=C/c2ccc(C(F)(F)F)cc2)nnn1-c1nonc1N returned Rab9 prom act -4%, ELG1 genotox 6%, FLuc modulator 17µM* and NPC1 promoter act 0%.
For O=C(CNC(=O)c1ccccc1F)N/N=C/c1ccc2c(c1)OCO2 the results were Rab9 prom act inconclusive, ELG1 genotox inconclusive, FLuc modulator 17µM* and NPC1 promoter act inconclusive.
`O=C(c1ccc2nc(N3CCOCC3)sc2c1)N1CCCC1` gave SMN2 splice up -15%, Rab9 prom act 2%, ELG1 genotox 14%, FLuc modulator 3% and NPC1 promoter act 1%.
CCC(C)c1ccc(Nc2ncccc2C#N)cc1 (stereo not given) was read as SMN2 splice up inconclusive, Rab9 prom act inconclusive, ELG1 genotox inconclusive, FLuc modulator 21µM* and NPC1 promoter act inconclusive.
CCCCC12CN3CC(C)(CN(C1)C3c1ccc(OCc3ccccc3)cc1)C2=O (stereo not given) was read as SMN2 splice up -1% and FLuc modulator -5%.
Screening CCC(=O)c1ccccc1OCCN1CCN(CC)CC1 returned SMN2 splice up -1%, Rab9 prom act -5%, ELG1 genotox -7%, FLuc modulator 8% and NPC1 promoter act 0%.
`Cc1ccc(-n2ncc3c(Nc4ccc5c(c4)OCCO5)ncnc32)cc1Cl` gave FLuc modulator -18%.
`CCc1nnc(NS(=O)(=O)c2ccc(N/C=C\C(=O)c3ccc4ccccc4c3)cc2)s1` gave SMN2 splice up -5%, Rab9 prom act -8%, ELG1 genotox 6%, FLuc modulator inconclusive and NPC1 promoter act 1%.
Screening COc1nccnc1NS(=O)(=O)c1ccc(N=Cc2c(C)[nH]n(-c3ccc(C)c(C)c3)c2=O)cc1 returned SMN2 splice up -19%, Rab9 prom act 15%, ELG1 genotox 12%, FLuc modulator 15µM* and NPC1 promoter act 3%.
